# Laboratory results published in PubChem BioAssay AID1259415 (National Center for Advancing Translational Sciences (NCATS), 2018).
# Where “and” joins values, the source holds several entries; their conditions need not be identical. Equal entries are not always repeated. The campaign covered roughly 410,000 compounds. About 18,000 (4.4%) were called active. Not shown: some 7% with an inconclusive outcome. Cut-off read from the data, not from the text of the source: active = activity change below about -60%; inconclusive = no clear call, values can overlap the other calls; inactive = above about -39%. Many of the other results were omitted from the sample, so actives are more common in it than they were.
# Assay: qHTS Assay for inhibitors of the human cytomegalovirus (HCMV)
# Conditions: HFF cells, HCMV-luciferase reporter, 72 h; at 57.5 µM; stronger effect = lower value
# In short: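 Human foreskin fibroblasts infected with luciferase-reporter HCMV at MOI 1 PFU/cell, compounds at two doses. Luciferase measured 72 h post infection; normalized to buffer-only basal and Salinomycin (10uM) controls.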
# % is set by controls: 0 for no effect and ±100 for the full control effect.
row,Compound,"activity change, negative = inhibition"
1,COc1cccc(CNC(=O)CCc2nc(-c3ccc(C)cc3)no2)c1,9.74% (inactive)
2,COC(=O)[C@@]1(C#N)CC(=O)N([C@@H](C)c2ccccc2)[C@H]1c1ccccc1,-35.4% (inactive)
3,CC(=O)NCC(=O)N1CCCC(C(=O)c2ccc3c4c(cccc24)CC3)C1 (configuration not stated),2.3% (inactive)
4,CCc1nn(CCCC(=O)NCc2ccccc2OC)c(=O)c2cc3occc3n12,0.686% (inactive)
5,O=C1NC(c2cc3c(cc2Cl)OCO3)Oc2ccccc21 (configuration not stated),17.7% (inactive)
6,COc1ccc(N2CCN(S(=O)(=O)c3ccc(-c4coc(C)n4)cc3)CC2)cc1,-11.2% (inactive)
7,FC(F)(F)c1nnc2c3ccccc3c(Cl)nn12,-86.4% (active)
8,O=C(CC1C(=O)NCCN1CC(c1ccccc1)c1ccccc1)NCCc1cn[nH]c1 (configuration not stated),-37.4% (inactive)
9,CC1(C)CC(=O)C=C(c2ccc3ncccc3c2)C1,-83.3% (active)
10,CCOc1ccc(NCCC(=O)c2ccc3c(c2)OCO3)cc1,-3.98% (inactive)
11,CN(CCNC(=O)c1cc2c(-c3ccccc3F)nn(C)c2s1)C1CCCCC1,-6.98% (inactive)
12,COc1ccc(-c2cn3nc(N4CCC(C(=O)Nc5cccc(C)c5C)CC4)sc3n2)cc1,0% (inactive)
13,COc1cccc(NC(=O)COc2cccnc2[N+](=O)[O-])c1,9.93% (inactive)
14,Cc1ccccc1CNC(=O)CSc1nnc(C)c2c(C)n(-c3ccccc3)nc12,-3% (inactive)
15,O=C1c2cccc3cccc(c23)N1CN1CCN(c2ccccn2)CC1,16% (inactive)
16,Cc1nnc(SCC(=O)NCc2ccccc2Cl)c2nn(-c3ccccc3)c(C)c12,-12.6% (inactive)
17,Cc1ccc(-c2cn3cc([N+](=O)[O-])ccc3n2)cc1,-89.1% (active)
18,CC(=O)Nc1ccc(C(=O)OCC(=O)Nc2ccc([N+](=O)[O-])cc2C(F)(F)F)cc1,-34.7% (inactive)
19,CC(=O)Oc1ccc(N(C(C)=O)S(=O)(=O)c2ccc3ccccc3c2)cc1Br,-69.6% (active)
20,Cc1nn(CCOc2ccccc2)c(=O)n1-c1ccccc1F,69.3% (inactive)
21,COc1ccc(C)cc1Nc1nc2ccccc2c2nnc(C)n12,18.4% (inactive)
22,COc1cc(NC(=O)Cn2nc(-c3ccc(C)c(C)c3)ccc2=O)cc(OC)c1,10.3% (inactive)

row,Compound,"activity change, negative = inhibition"
1,Cc1ccc(S(=O)(=O)N(C)C)cc1NC(=O)c1ccccc1Br,-5.46% (inactive)
2,Cc1ccc(Cl)cc1N(C)C(=O)C1CCCN(c2ncnc3onc(-c4ccc(F)cc4)c23)C1 (configuration not stated),-73.3% (active)
3,COc1ccc(C2c3c(oc4ccccc4c3=O)C(=O)N2Cc2ccc3c(c2)OCO3)cc1 (configuration not stated),-4.99% (inactive)
4,Nc1cc(N2CCCCCC2)c2nonc2c1[N+](=O)[O-],-24.1% (inactive)
5,c1ccc(-c2nc(NCc3ccco3)c3ccccc3n2)cc1,-68% (active)
6,COC(=O)c1ccc(C(=O)NC2CC(C)(C)Cc3c2cnn3-c2ccc(F)cc2)nc1 (configuration not stated),29.8% (inactive)
7,COc1cn(CC(=O)Nc2cccc(C)c2C)c(CN2CCCCC2)cc1=O,6.56% (inactive)
8,CC(=O)Nc1cccc(-c2ccnc3c2CC(C)(C(=O)NCc2ccccc2)O3)c1 (configuration not stated),-79.4% (active)
9,Cc1cn(C)c(CC(=O)NCc2ccc(Cl)cc2)c1C(=O)O,-3.74% (inactive)
10,CCOc1ccc(S(=O)(=O)NCCC(=O)NNC(=O)c2ccc(F)cc2)cc1,70.6% (inactive)
11,CCOc1ccc(NC(=O)C(=O)NCCc2csc3nc(-c4ccccc4F)nn23)cc1,18.8% (inactive)
12,CC(=O)c1ccc(S(=O)(=O)N2CCC(Oc3ccc(-n4cnnn4)cc3)CC2)cc1,-16.1% (inactive) and 9.96% (inactive)
13,CCN1C(=O)N[C@@H](CCc2ccccc2)C(C(=O)OC)=C1C,-1.16% (inactive)
14,O=C(OCCOc1ccccc1Cl)c1cc(S(=O)(=O)N2CCCCC2)ccc1N1CCOCC1,-69.8% (active)
15,CC(=NNC(N)=O)c1ccc(Cl)c(-n2cccc2)c1,25.6% (inactive)
16,COc1ccccc1NC(=O)C1=C(C)Nc2nc(SCC(=O)c3ccc(C)cc3)nn2C1c1ccccc1C (configuration not stated),-1.97% (inactive)
17,CCOC(=O)N1CCC(NC(=O)c2cnn(-c3cccc(C)c3)c2C2CCN(C(=O)OC(C)(C)C)CC2)CC1,0% (active)
18,COc1ccc(-n2c(C)nc3c(cnn3-c3ccc(F)cc3)c2=O)cc1,-33.7% (inactive)
19,Cc1cc(C)c2oc(C(=O)Nc3c(C(=O)Nc4ccccc4)oc4ccccc34)cc(=O)c2c1,8.41% (inactive)
20,O=C1NC(=Nc2ccc(Cl)cc2)SC1Cc1cccc(Cl)c1Cl (configuration not stated),-64.5% (active)
21,CSc1ncccc1C(=O)NCC(c1ccco1)N1CCCCC1 (configuration not stated),-4.3% (inactive)
22,CCCn1c(NCc2ccccc2F)nc2ccccc21,49.2% (inactive)

row,Compound,"activity change, negative = inhibition"
1,CCS(=O)(=O)c1ncc(N(Cc2ccc(F)cc2)Cc2ccco2)c(C(=O)Nc2cc(C)ccc2C)n1,-29.7% (inactive)
2,Cc1ccc(-c2nnn(CC(=O)N(Cc3ccco3)C(C(=O)NC(C)(C)C)c3ccncc3)n2)o1 (configuration not stated),9.51% (inactive)
3,CCN(CC)S(=O)(=O)c1cc([N+](=O)[O-])ccc1N=Nc1c(O)n(C)c2ccccc12,-37.9% (inactive)
4,CCCN(c1ccc(C)cc1)c1nc(=O)c2cccnc2s1,-20.6% (inactive)
5,O=C(CSc1ncc(-c2ccccc2)[nH]1)Nc1ccc(F)cc1F,-18.3% (inactive)
6,CC(NCc1nc2ccccc2n1C)C12CC3CC(CC(C3)C1)C2 (configuration not stated),-65.6% (active)
7,CCS(=O)(=O)N1CCN(C(=O)c2cccs2)CC1,14.1% (inactive)
8,COc1ccc(-c2cc(=O)oc3cc(OC(C)C(=O)NCC4CCC(C(=O)O)CC4)ccc23)cc1 (configuration not stated),5.3% (inactive)
9,COc1ccc(-c2nc(Cn3c(=O)cc(C)c4c(C)nn(-c5ccccc5)c43)c(C)o2)cc1OC,18.8% (inactive)
10,Cn1c(=O)n(C)c2cc(NS(=O)(=O)c3ccc(F)cc3)ccc21,1.03% (inactive) and 221% (inactive)
11,CCOC(=O)CNC(=O)c1cc2c(=O)n3cccc(C)c3nc2s1,9.74% (inactive)
12,CC(=O)Nc1ccc2nc(SCCOc3cc(C)cc(C)c3)sc2c1,-35% (inactive)
13,CNC(=S)N/N=C/c1ccc(N2CCOCC2)s1,26.5% (inactive)
14,Cc1ccc(C)c(Nc2nnc(-c3ccc(C)c(S(=O)(=O)N4CCCCC4)c3)c3ccccc23)c1,-66.1% (active)
15,COc1cc(OC)c(C(=O)NNC(=O)c2ccccc2-n2cccc2)cc1OC,-25.6% (inactive)
16,Cc1ccc(C(=O)Nc2nnc(C3=COCCO3)o2)cc1C,-0.804% (inactive)
17,CC(=O)N1CCc2c(sc(NC(=O)CCS(=O)(=O)c3ccc(C)cc3)c2C(N)=O)C1,5.61% (inactive)
18,CCCOC(=O)c1[nH]c2c(c1C)C(=O)CC(c1cccs1)C2 (configuration not stated),-91.4% (active)
19,COc1ccc(CCNC(=O)C(=O)NCc2ccccc2C)cc1OC,-36% (inactive)
20,COc1ccc(-c2cc(C(F)(F)F)n3nc(-c4ccccc4)cc3n2)cc1OC,-15.9% (inactive)
21,Cc1ccccc1OCCC(=O)Nc1c(C)n(C)n(-c2ccccc2)c1=O,-31.3% (inactive)
22,COc1ccc(S(=O)(=O)N/N=C\c2ccc(OC)c(COc3ccc(C)cc3[N+](=O)[O-])c2)cc1,12.7% (inactive)

row,Compound,"activity change, negative = inhibition"
1,CC(C)OCCCn1c(SCC(=O)c2ccccc2)nc2c(sc3ccccc32)c1=O,-3.18% (inactive)
2,CCC(=O)N1N=C(c2ccc(OC)cc2)CC1c1cn(-c2ccccc2)nc1-c1cccs1 (configuration not stated),-16.7% (inactive)
3,O=C(Nc1ccc(Oc2ccccc2)cc1)C1CCN(S(=O)(=O)c2ccc(Cl)cc2)CC1,-10.9% (inactive)
4,CCCC(NCC(=O)Nc1ccccc1C(=O)NC1CC1)c1ccccc1 (configuration not stated),-16.1% (inactive)
5,O=[N+]([O-])c1ccc(NC(=S)N2CCN(c3ccccn3)CC2)cc1,-38.3% (inactive)
6,Cc1ccc(-n2c(=O)c3cccnc3n2CC(=O)Nc2ccccc2C(F)(F)F)cc1C,-5.4% (inactive)
7,CC(C)(C)OC(=O)N1CCC(c2c(C(=O)NCCc3ccsc3)cnn2-c2ccc(F)cc2F)CC1,0% (inactive)
8,CCOC(=O)C1CCN(C(c2ccc(F)cc2)c2sc3nc(-c4ccco4)nn3c2O)CC1 (configuration not stated),2.65% (inactive)
9,Cc1ccc(C2C=C(c3ccc(Cl)cc3)Nc3nc(NC(=O)CCC(=O)O)nn32)cc1 (configuration not stated),-19.9% (inactive)
10,Nc1nnn(CC(=O)N/N=C/c2ccccc2)n1,-9.02% (inactive)
11,NC(=O)C1CCN(C(=O)c2cccc(NC(=O)c3nsc4ccccc34)c2)CC1,40.7% (inactive)
12,COc1ccc(-c2c(C)c3ccc(O)c(CN4CCN(C)CC4)c3oc2=O)cc1OC,5.43% (inactive)
13,CCn1c(=O)c(=O)n(CC)c2cc(N3CCCCC3)c(NC(=O)c3ccc(Cl)cc3)cc21,-11.3% (inactive)
14,C/C(=N\NC(=O)c1ccccc1F)c1ccccn1,-113% (active)
15,CCOc1ccccc1NC(=O)C1CCCN(S(=O)(=O)c2ccccc2)C1 (configuration not stated),-62% (active)
16,CCCc1c(-c2ccccc2F)ncn1Cc1ccccc1OC,-31.6% (inactive)
17,CCc1ccccc1NC(=O)c1ccc2nc(CCc3ccccc3)oc2c1,30% (inactive)
18,CCc1nn(CC(=O)Nc2cc(C)cc(C)c2)c(=O)c2cc3sccc3n12,-8.76% (inactive)
19,N#CC1=C(SCc2ccc(C#N)cc2)N=C(N)C(c2nc(-c3ccccc3)cs2)C12CCCCC2 (configuration not stated),-98.4% (active)
20,CCOc1ccc(CCNC(=O)CN(c2ccc(C)cc2)S(=O)(=O)N(C)C)cc1OCC,-14.8% (inactive)
21,COc1ccccc1NC(=O)CSc1nnc(CNC(=O)c2ccccc2F)o1,-5.51% (inactive)
